# Source: the OligoGym collection
# Target: BARX2
# Assay: pooled miR-30 sensor sort-seq; sequence = guide strand
# Conditions: shRNA
# Further: reference of the scale not given here.
row,Sequence,sensor-assay potency score (higher = more potent)
1,TCCGTCTCTGACTCGCTGCTGG,-0.99
2,TCAGCTTCAATCTCTTCTGATG,-1.18
3,TCGTCGATCATGAAAGTCTTGT,-0.832
4,TTCTCTTCAGCTTCAATCTCTT,-0.0921
5,TTTCTCAAAGTAATCGCAGGTC,0.887
6,TTGACAAATACTTCTGCTTCTG,-0.22
7,TAATCGCAGGTCTCCTTGGAGA,-1.07
8,TGTTCCGTCTCTGACTCGCTGC,-0.452

# Target: BAX
# Assay: as above
# Conditions: shRNA
row,Sequence,sensor-assay potency score (higher = more potent)
1,TCGGAAAAAGACCTCTCGGGGG,-0.669
2,TAGGAGAGGAGGCCGTCCCAAC,-1.61
3,AAACATGTCAGCTGCCACTCGG,-0.504
4,TTGGATCCAGCCCAACAGCCGC,-1.52
5,TGCGCTTGAGACACTCGCTCAG,0.0222
6,AACATGTCAGCTGCCACTCGGA,-1.25
7,ATGCGCTTGAGACACTCGCTCA,-1.61
8,TTGAGACACTCGCTCAGCTTCT,-0.529
9,TTCATGATCTGCTCAGAGCTGG,0.0889
10,TCGATCCTGGATGAAACCCTGA,-0.785
11,TTACTGTCCAGTTCGTCCCCGA,-0.0654
12,ATCAGTTCCGGCACCTTGGTGC,-0.369
13,TACTGTCCAGTTCGTCCCCGAT,-0.951
14,TCATGATCTGCTCAGAGCTGGT,-1.61
15,TCTTGGTGGACGCATCCTGAGG,-1.92
16,AATCATCCTCTGCAGCTCCATG,-1.42
17,TTGCCGTCAGAAAACATGTCAG,-0.725
18,TTGAGCACCAGTTTGCTGGCAA,0.213
19,TAGAAAAGGGCGACAACCCGGC,-0.132
20,ATGATCTGCTCAGAGCTGGTGG,-1.15
21,TGATGGTTCTGATCAGTTCCGG,-0.352
22,TTCTTGGTGGACGCATCCTGAG,-1.72

# Target: BBC3
# Assay: as above
# Conditions: shRNA
row,Sequence,sensor-assay potency score (higher = more potent)
1,TTGTCTCCGCCGCTCGTACTGT,-1
2,TACAGTATCTTACAGGCTGGGC,-0.231
3,TTGAGGTCGTCCGCCATCCGCC,-1.67
4,TCGTACTGTGCGTTGAGGTCGT,0.393
5,TTGTACAGGACCCTCCAGGGTG,-1.05
6,TGCTCCGCCAGCGAGAGCGAGG,-2.06
7,TATACAGTATCTTACAGGCTGG,-0.558
8,TACAGGACCCTCCAGGGTGAGG,-1.57
9,TGTGCGTTGAGGTCGTCCGCCA,-0.785
10,TCCGCCGCTCGTACTGTGCGTT,-1.32
